# In the library only some 5.7% were active in any assay of this set; here they are far more common.
# DAX1 inh-1: blocks DAX1 repression of SF-1 activated StAR promoter. HEK293T StAR-luciferase reporter, SF-1/DAX-1 repression relief. inhibition, % at 6.8 µM. actives 1.1% (n = 370,000);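 active = inhibition above the mean over all tested compounds plus 3 SD, cut at about 3.6% in these data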;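 note: higher inhibition means more luminescence from relief of DAX-1 repression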
# hgDAF12 agonist: activates the H. glycines DAF-12 receptor ligand-binding domain; HEK293 GAL4-hgDAF12 UAS-luciferase reporter, agonist luminescence; normalized to butyrate control; activation, % at 6.8 µM; actives 1.8% (n = 370,000); AID 687014;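 active = activation above a cutoff set at the mean of all screened compounds plus 3 SD, cut at about 10% in these data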
# AHR act: activators of human aryl hydrocarbon receptor | P35869 | AHR-responsive luciferase reporter cells, luminescence | activation, % at 5 µM | actives 2.5% (n = 320,000); in the data active = activation above about 47%
# Target sequence (P35869 whole entry, looked up): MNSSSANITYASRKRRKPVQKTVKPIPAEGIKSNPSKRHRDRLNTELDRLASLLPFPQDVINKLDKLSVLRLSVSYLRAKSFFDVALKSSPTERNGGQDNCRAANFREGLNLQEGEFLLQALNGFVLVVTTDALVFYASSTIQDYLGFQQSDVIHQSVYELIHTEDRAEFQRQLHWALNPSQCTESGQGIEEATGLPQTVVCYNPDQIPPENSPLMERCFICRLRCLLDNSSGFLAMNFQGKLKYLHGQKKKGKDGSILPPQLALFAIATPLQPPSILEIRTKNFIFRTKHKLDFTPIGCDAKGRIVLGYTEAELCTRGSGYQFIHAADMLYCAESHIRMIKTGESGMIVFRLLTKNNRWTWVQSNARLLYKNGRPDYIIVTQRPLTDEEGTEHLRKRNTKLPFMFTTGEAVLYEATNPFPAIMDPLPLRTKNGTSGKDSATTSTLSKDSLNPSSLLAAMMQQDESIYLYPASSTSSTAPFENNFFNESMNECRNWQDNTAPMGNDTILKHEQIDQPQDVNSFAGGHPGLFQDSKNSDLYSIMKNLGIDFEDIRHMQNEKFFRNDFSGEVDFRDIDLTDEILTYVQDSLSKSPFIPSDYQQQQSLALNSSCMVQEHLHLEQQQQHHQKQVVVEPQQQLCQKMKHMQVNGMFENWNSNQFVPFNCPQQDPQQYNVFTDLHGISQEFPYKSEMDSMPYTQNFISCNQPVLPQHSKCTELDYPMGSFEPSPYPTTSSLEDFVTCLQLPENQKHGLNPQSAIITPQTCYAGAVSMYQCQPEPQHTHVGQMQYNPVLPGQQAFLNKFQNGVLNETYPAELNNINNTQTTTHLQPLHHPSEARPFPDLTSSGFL
# DAX1 inh-2: NR0B1 (DAX1) inhibition; P51843; HEK293 Gal4-DAX1 luciferase reporter, luminescence; inhibition, % at 6.75 µM; actives 0.99% (n = 340,000); AID 504766;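 active = inhibition above the mean over all tested compounds plus 3 SD, cut at about 4.2% in these data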;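 note: inhibition shows as a rise in luminescence from relieved DAX1 repression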
# ssDAF-12 act: S. stercoralis DAF-12 activation, primary screen; HEK293 ssDAF-12/GRIP1 lit1-tk-luc reporter, luminescence; % of 3 µM dafachronic acid response; activation, % at 6.8 µM; actives 1% (n = 370,000);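 active = activation above the mean over all tested compounds plus 3 SD, cut at about 0.9% in these data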
# hcDAF-12 act: H. contortus DAF-12 activation, primary screen; HEK293 hcDAF-12 lit1-tk-luc reporter, luminescence; 0% DMSO, 100% Δ7-dafachronic acid; activation, % at 6.8 µM; actives 1.4% (n = 370,000); AID 652067;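 active = activation above the mean of all tested compounds plus 3 SD, cut at about 5.5% in these data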
# Numbers stand for hits; – = inactive; · = not tested or not shown.
SMILES,DAX1 inh-1,hgDAF12 agonist,AHR act,DAX1 inh-2,ssDAF-12 act,hcDAF-12 act
Clc1ccc(Cn2cnc3ccccc32)cc1,–,–,–,–,–,–
O=C1CN(C(=O)c2ccc(Br)o2)C(c2ccccc2)c2cc(Br)ccc2N1 (configuration not stated),–,–,70,–,–,–
COc1ccc([N+](=O)[O-])cc1NCc1cccnc1,–,–,–,–,–,–
Cc1cc(C(=O)NNC(C)Cc2ccccc2)no1 (configuration not stated),–,–,·,4.3,–,–
Cc1[nH]c2ccccc2c1C(=O)CN1CCC(C)CC1,–,–,56.5,–,–,–
COc1ccccc1NC=C1C(=O)OC(C)(C)OC1=O,–,–,–,–,–,–
COC(=O)c1ccccc1NC(=O)C1CCN(c2ncnc3c2nc2n3CCCCC2)CC1,–,–,–,4.8,–,–
Cc1ccc(C)c(NC(=S)Nc2ncccc2C)c1,–,12,–,–,–,–
CC(OC(=O)CCC(=O)c1cccs1)C(=O)Nc1ccccc1[N+](=O)[O-] (configuration not stated),–,–,–,–,–,–
CC(Oc1ccccc1F)c1ccnc2nc(/N=C/N(C)C)nn12 (configuration not stated),–,–,–,–,–,–
O=C(Nc1ccnc(-c2ccncc2)n1)C1CC1,–,–,52,–,–,–
CCOC(=O)c1ccc(NC(=O)C(C)N2C(=O)c3ccccc3C2=O)cc1 (configuration not stated),–,–,–,–,–,–
NNC(=O)c1ccc(Cn2cc(Br)cn2)cc1,–,–,–,–,–,–
CN(C(=O)COc1ccccc1C(=O)NCCOc1ccccc1)c1ccccc1,–,–,–,–,–,–
CCOC(=O)Cn1c(=N)n(CCOc2ccc(OC)cc2)c2ccccc21,·,·,–,–,·,·
COCCN(C(=S)Nc1cc(C)cc(C)c1)C(C)c1ccco1 (configuration not stated),–,–,–,–,–,–
Cc1cc(C)c2c(N)c3ccccc3nc2n1,–,11,–,–,4.0,18
CCn1cnc2sc(C(=O)Nc3ccc4c(c3)OCO4)c(C)c2c1=O,–,13,–,–,–,–
CN(C(=O)COc1ccccc1)c1ccc([N+](=O)[O-])cc1,–,–,·,–,–,–
O=[N+]([O-])c1cccc(N(CC(O)CN2CCCCC2)S(=O)(=O)c2ccccc2)c1 (configuration not stated),–,–,–,–,–,–
CCc1cc2c(COC(=O)c3cccc(NS(C)(=O)=O)c3)cc(=O)oc2cc1O,–,–,–,–,–,–
Cc1ccc(S(=O)(=O)N2CCCCC2)cc1NC(=O)c1ccco1,–,–,·,–,–,–
Cc1cc2nc3ccc(N(C)C)cc3nc2cc1N,4.4,–,–,–,1.1,6.3
CCc1cccc(C)c1NC(=O)CN1C(=O)c2ccccc2S1(=O)=O,–,–,–,–,–,–
CN(C(=O)c1cc(C(=O)N(C)c2ccccc2)cc([N+](=O)[O-])c1)c1ccccc1,–,–,–,4.3,–,–
SMILES,DAX1 inh-1,hgDAF12 agonist,AHR act,DAX1 inh-2,ssDAF-12 act,hcDAF-12 act
Clc1cccc(CN2CCCCCC2)c1,–,–,–,–,–,–
Cc1cc2ncc(-c3ccc(Cl)cc3)cn2n1,3.7,11,–,–,–,–
COCc1c(C#N)c(NCCc2ccccc2)nc(C)c1[N+](=O)[O-],–,–,78.0,–,–,–
CCOC(=O)NN1C(=O)c2ccccc2NC1c1ccc(OC)c(OC)c1 (configuration not stated),–,–,–,4.6,–,–
Cc1cc(OCc2cc(C(=O)N(C)Cc3ccccn3)no2)cc(C)c1Cl,–,11.3,–,–,–,–
C=CCn1c(SCC(=O)Nc2ccc(OC)cc2)nc2c([nH]c3ccccc32)c1=O,–,–,–,–,–,–
C/C(=N\NC(N)=O)c1ccc(-n2ccnc2)cc1,–,–,–,–,–,–
CC1CCCCC12NC(=O)N(CC(=O)N1CCc3ccccc31)C2=O (configuration not stated),–,–,–,–,–,5.8
O=C(NCC1COc2ccccc2O1)C1CCN(S(=O)(=O)c2ccccc2)CC1 (configuration not stated),–,–,–,–,–,–
CCCC(=O)Nc1ccc(C(=O)Nc2cc(C(F)(F)F)ccc2Cl)cc1,–,–,62.7,–,–,–
O=C(CSc1nnc(-c2ccccc2)n1Cc1ccccc1)N1CCOCC1,–,–,–,–,–,–
CN1CCc2c(sc(/N=C/c3ccco3)c2C(N)=O)C1,–,–,–,–,–,–
COc1cc2c(cc1NC(=O)c1ccc(C)c([N+](=O)[O-])c1)oc1ccccc12,–,–,–,–,–,–
CC(=O)Nc1ccc(S(=O)(=O)NNC(=O)c2cc3c4ccccc4n(C)c3s2)cc1,–,–,75,–,–,–
Cc1nc2sc(C(c3ccco3)N3CCN(c4ccc(F)cc4)CC3)c(O)n2n1 (configuration not stated),–,–,–,–,–,–
CC(=O)c1c(C)[nH]c(C(=O)Nc2ccc(Cl)cc2F)c1C,–,11,–,–,–,–
CSCC[C@@H](C(=O)Nc1ccc2c(c1)OCCO2)N1Cc2ccccc2C1=O,–,–,–,–,–,–
Cc1cc(C)n2nc(C(=O)Nc3ccc4c(c3)OCO4)nc2n1,–,–,–,–,–,–
O=C(/C=C/c1ccco1)c1cccc([N+](=O)[O-])c1,–,–,·,–,–,–
CSc1nc(C)c(C(=O)Nc2ccccc2)c(C)c1C#N,–,–,–,–,–,–
C=CCSC1=N/C(=C/c2ccsc2)C(=O)N1c1ccccc1,–,–,–,5.0,–,–
Cc1nn(-c2ccc(F)cc2)c2nc(N)c(C#N)c(-c3cccs3)c12,–,–,65,–,–,–
O=C(Nc1ccccc1C(F)(F)F)NC1(C(=O)N2CCOCC2)CCCCC1,–,–,·,–,–,5.7
CCOc1ccccc1NC(=O)c1ccc2c(c1)C(=O)N(CC(C)C)C2=O,–,–,50,–,–,–
COc1cccc(C(=O)NCCC2=CCCCC2)c1,–,11.5,–,–,–,–
N#C/C(=C(/O)CSc1nnc(Cc2cccs2)n1C1CCCCC1)c1nc2ccccc2[nH]1,–,–,–,–,–,7.1
